Shown are actives, neighbours in structure and some others; about 2.9% of the full set was active somewhere.
ABCB6 inh MLPCN = ABCB6 transporter inhibitors, primary screen, K562-ABCB6 cells, flow cytometry, MLPCN library. fluorescence ratio to DMSO, % at 10 µM. AID 602162, 2011. hit rate 0.19% among 360,000. K562-ABCB6 porphyrin accumulation, 1 h; hits give low values;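 active means fluorescence ratio to DMSO below 75%, the collection mean minus 3 SD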;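 further: signal is porphyrin accumulated inside mitochondria; lower ratio means ABCB6 inhibition with less porphyrin fluorescence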
MEKK2 WT-MEK5 = modulators of MEK5 binding to wildtype MEKK2, primary screen, biochemical, multiplex bead flow cytometry, Alexa488-MEK5 | Alexa488-MEK5 binding to MEKK2 WT; actives lie on both sides | binding response (% of control), % at 10 µM | hit rate 1.1% among 290,000; in the data active means binding response below about 67% or above about 130%
MEKK2mut PB1 HTS = MEK5 binding signal on mutant MEKK2 PB1, primary screen, biochemical, multiplex bead flow cytometry, Alexa488-MEK5 | percent response, % at 10 µM | hit rate 0.35% among 290,000 | AID 1530, 2009 | Alexa488-MEK5 binding to MEKK2 mutant; in the data active means percent response above about 24%, passing the limit was not always enough
CRFR2-BP ag = agonists of CRF-BP/CRF-R2 complex, primary screen, cell-based, HEK293, calcium dye fluorescence, uHTS. CRF-binding protein / CRF receptor 2 complex (human). calcium dye fluorescence (FLIPR); percent of saturating CRF peptide response. activation, % at 13.2 µM. hit rate 0.46% among 350,000. AID 588473, 2011;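 active means activation of at least 50%, plus an integration ratio under a set limit after plate pattern correction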
MEKK3 PB1 HTS = modulators of MEKK3-MEK5 PB1 binding, primary screen, biochemical, wildtype MEKK3, multiplex bead flow cytometry, Alexa488-MEK5; Mitogen-activated protein kinase kinase kinase 3 (Homo sapiens), Q99759; bead-based flow cytometry, Alexa488-MEK5 binding to MEKK3; actives lie on both sides; 0 = blocked by unlabeled MEK5, 100 = vehicle; binding response (% of control), % at 10 µM; hit rate 1.4% among 290,000; AID 1529, 2009;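 active means binding response more than 3 SD above or below the average of its plate-row segment, actives on both sides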;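 further: Alexa488 bead fluorescence after subtracting the streptavidin-only scavenger bead signal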
Target sequence (Q99759 whole entry, looked up): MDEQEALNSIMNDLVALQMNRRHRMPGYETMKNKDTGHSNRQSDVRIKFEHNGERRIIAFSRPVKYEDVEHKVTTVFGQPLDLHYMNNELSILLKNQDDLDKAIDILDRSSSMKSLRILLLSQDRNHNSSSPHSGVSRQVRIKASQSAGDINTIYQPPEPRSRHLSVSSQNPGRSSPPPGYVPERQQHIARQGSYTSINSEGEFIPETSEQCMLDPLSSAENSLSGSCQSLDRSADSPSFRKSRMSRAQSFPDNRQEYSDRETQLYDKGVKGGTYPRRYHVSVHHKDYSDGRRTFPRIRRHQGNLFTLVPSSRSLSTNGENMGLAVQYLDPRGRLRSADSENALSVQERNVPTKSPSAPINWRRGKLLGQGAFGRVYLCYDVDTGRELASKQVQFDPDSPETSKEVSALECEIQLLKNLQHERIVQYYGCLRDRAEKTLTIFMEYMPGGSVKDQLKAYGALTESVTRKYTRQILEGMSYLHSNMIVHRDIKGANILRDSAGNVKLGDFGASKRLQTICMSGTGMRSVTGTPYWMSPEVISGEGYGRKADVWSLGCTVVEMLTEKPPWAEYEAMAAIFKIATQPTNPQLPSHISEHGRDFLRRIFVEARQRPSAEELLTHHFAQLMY
CRFBP-R2 block = antagonists of CRF-BP/CRF-R2 complex, primary screen, cell-based, HEK293, calcium dye fluorescence, uHTS | CRF-induced calcium fluorescence | inhibition, % at 11.8 µM | hit rate 0.59% among 350,000 | AID 588475, 2011;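 active means inhibition of the ligand-induced calcium signal above about 50% at the single tested concentration, limit read from the data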
Numbers stand for hits; n = inactive; x = not tested or not shown; [ ] = remark or other dose.

SMILES	ABCB6 inh MLPCN	MEKK2 WT-MEK5	MEKK2mut PB1 HTS	CRFR2-BP ag	MEKK3 PB1 HTS	CRFBP-R2 block
Cc1oc(-c2ccc(Cl)cc2)nc1CN1CCC(C(=O)N2CCN(Cc3ccccc3)CC2)CC1	n	x	x	n	x	n
CN1Cc2sc(NC(=S)NC(=O)c3ccccc3)c(C#N)c2CC1(C)C	x	-14.0	n	93.1	n	n
CCC(=O)N1CCN(c2ccccc2NC(=S)NC(=O)c2ccco2)CC1	n	n	n	n	n	n
COc1cccc(NC(=O)COC(=O)c2ccccc2C(=O)N2CCN(c3ccccc3)CC2)c1	n	n	n	n	n	69
O=S1(=O)N=C(N(CCO)/N=C/c2ccc(Cl)cc2)c2ccccc21	n	n	n	n	n	n
CCOc1ccccc1NC(=O)COC(=O)C1COc2ccccc2O1 (stereo not drawn)	n	x	x	n	x	95
CN(C)c1cccc(C(=O)OCC(=O)Nc2ccccc2-c2ccccc2)c1	n	n	n	n	n	n
CCOC(=O)C1CCCN(c2ncnc3c2cnn3-c2ccc(OC)cc2)C1 (stereo not drawn)	n	n	n	n	n	n
CN(CC1CCOCC1)C(=O)CC1C(=O)NCCN1Cc1ccc(Cl)c(F)c1 (stereo not drawn)	n	n	n	n	n	79
CCN1CCN(C(=O)C2=CC(c3ccc(OC)cc3)=NS(=O)(=O)N2C)CC1	n	n	n	n	n	63
CCOC(=O)c1c(C)n(OCc2ccccc2)c2ccc3nonc3c12	n	n	n	n	n	53
O=C(Nc1cc(C(=O)Nc2ccccc2C(=O)O)cc(C(=O)Nc2ccccc2C(=O)O)c1)c1ccccc1	n	n	n	n	n	104
COc1ccc2nc(C)cc(NCc3ccc(F)cc3)c2c1	n	x	x	73	54[inhibitor]	n
CCOc1cccc2sc(N(CCCN(C)C)C(=O)c3ccc(S(=O)(=O)N4CCCCCC4)cc3)nc12	n	149.0	n	n	n	n
Cc1cccc(NS(=O)(=O)c2ccc3c(c2)Cc2cc(S(=O)(=O)Nc4cccc(C)c4C)ccc2-3)c1C	n	-3.0	n	n	n	n
N#C/C(=C\c1sc(N2CCOCC2)nc1-c1ccccc1)C(=O)Nc1cccc2ccccc12	x	n	n	x	135	x
CCOc1ncccc1C(=O)NNC(=O)c1ccccc1-n1cccc1	n	n	n	n	n	n
Cc1ccc(NC(=O)Cn2ncn3c(cc4ccccc43)c2=O)cc1F	n	n	n	n	n	60
CCN(Cc1ccccc1)C(c1cccc(C#N)c1)c1nnnn1C(C)(C)C (stereo not drawn)	n	n	n	n	n	89
COc1ccc(NC(=O)CSCC(=O)N2CCN(c3cccc(C(F)(F)F)c3)CC2)cc1	n	x	x	n	x	n
CC(NC(=O)/C=C/c1ccco1)c1nc2ccccc2n1Cc1c(Cl)cccc1Cl (stereo not drawn)	n	n	n	n	n	n
COc1ccc(-c2ccc(C3C(C#N)=C(N)Oc4n[nH]c(C)c43)o2)cc1 (stereo not drawn)	n	n	n	171.2	n	n
CCC(c1nnnn1C1CCCC1)N1CCN(c2ccccc2F)CC1 (stereo not drawn)	n	n	n	n	n	n
Cc1ccc(CN2C(=O)N/C(=C\c3ccc(N4CCOCC4)cc3)C2=O)cc1	n	n	n	n	n	n
CCOCc1nnc(NC(C)=O)s1	n	n	n	n	n	n
SMILES	ABCB6 inh MLPCN	MEKK2 WT-MEK5	MEKK2mut PB1 HTS	CRFR2-BP ag	MEKK3 PB1 HTS	CRFBP-R2 block
O=[N+]([O-])c1cc(C(F)(F)F)ccc1NCCCCNS(=O)(=O)c1ccc(Cl)cc1	n	n	n	n	n	n
CN(C(=O)COC(=O)c1cccc(S(=O)(=O)N2CCCCCC2)c1)C1CCS(=O)(=O)C1 (stereo not drawn)	n	x	x	n	x	n
CCCN(C(=O)c1cc(S(=O)(=O)N(C)c2ccccc2OC)ccc1C)C1CCS(=O)(=O)C1 (stereo not drawn)	n	x	x	n	x	n
Cc1c(C)c2ccc(OS(C)(=O)=O)c(C)c2oc1=O	69	n	n	n	n	n
CN(Cc1ccccc1)C(=O)c1ccc(NC(=O)Cc2ccc(NC(=O)C3CCN(C(=O)CCc4ccccc4)CC3)cc2)cc1	n	x	x	n	x	n
CC(C)C(NC(=O)C12CC3CC(CC(C3)C1)C2)C(=O)N/N=C/C1=C(N2CCOCC2)C(=C\c2ccc([N+](=O)[O-])cc2)/CC1 (stereo not drawn)	n	-2.0	n	n	n	n
O=C1C(=Cc2cccs2)C(=O)c2ccccc21	n	n	n	n	n	55
Cc1ccc(N=C2NC(=O)/C(=C/c3cn(C)c4ccccc34)S2)cc1C	n	n	n	63.6	n	n
COc1ccc(C(=O)OCC(=O)N(C)C2CCS(=O)(=O)C2)cc1Br (stereo not drawn)	n	x	x	n	x	n
CN1CCN(CC(=O)Nc2ccccc2Sc2ccccc2)CC1	n	n	n	n	n	n
NCc1ccccc1CS(=O)(=O)N1CCOCC1	n	x	x	n	x	n
COc1cc(/C=C(\C#N)C(=O)c2c[nH]c3ccccc23)cc(OC)c1O	n	n	n	85	n	n
CN(C(=O)c1ccc(NC(=O)Cc2cccc(NC(=O)C3CCCN(C(=O)C4CCC4)C3)c2)cc1)C1CCCC1 (stereo not drawn)	n	x	x	n	x	n
CC1CCC2=NN(C(=O)c3ccco3)C(O)(C(F)(F)F)C2C1 (stereo not drawn)	n	n	n	n	n	67
CC(NC(=O)C12CC3CC(CC(C3)C1)C2)C(=O)N/N=C/C1=C(N2CCOCC2)C(=C\c2cccc([N+](=O)[O-])c2)/CC1 (stereo not drawn)	n	n	n	n	n	n
O=C(Nc1ccc(Cl)c(Cl)c1)Nc1ccccc1C(=O)O	n	n	n	n	n	59
COc1ccc(CNC(=O)C(=O)NCC2OCCN2S(=O)(=O)c2ccccc2)cc1 (stereo not drawn)	n	n	n	n	n	n
C=CCOC(=O)C(C#N)c1nc2ccccc2nc1N1CCN(c2ccccc2OCC)CC1 (stereo not drawn)	n	n	n	n	n	53
Cc1cccc2c(CCNC(=O)c3ccc([N+](=O)[O-])cc3)c[nH]c12	n	n	n	n	n	56.9
Cc1ccc(NC2=C(Cl)C(=O)c3ccccc3C2=O)cc1	n	n	n	n	n	91.2
Cc1ccccc1CNCCCSc1ncccn1	n	n	n	n	n	n
CSC1=NSC2=NC(=O)/C(=C/c3coc4ccc(O)cc4c3=O)C(=N)N12	n	n	n	79.3	n	n
COc1cc(CNC2CCCC2)cc(OC)c1OC	n	n	n	n	n	n
COc1ccc(S(=O)(=O)N/N=C(/C)c2ccc(Cl)cc2)cc1	n	n	n	n	n	n
CCS(=O)c1ccccc1C(=O)OCC(=O)Nc1cccc(S(=O)(=O)N2CCCCC2)c1 (stereo not drawn)	n	x	x	n	x	n
CCOC(=O)C1CCCN(C(=O)Cn2ncc3c([nH]c4ccc(C)cc43)c2=O)C1 (stereo not drawn)	n	n	n	n	n	n
COc1ccc(Br)cc1S(=O)(=O)NCc1ccccc1	n	n	n	n	n	n
